The results in this text go back to PubChem BioAssay (NCATS).

Inconclusive results are not listed. Values without a mark were called inactive. The source made the active and inactive calls. Calls come from the whole dose curve; as a rule, active = well fitted curve in the direction sought with a large enough effect; inconclusive = small, poorly fitted or top-dose-only effect, or another doubt; inactive = no such curve, though single readings can be large; an effect the other way counts as inactive or inconclusive.

Assay [1] in a line: Quantitative High-Throughput drug screen in 47 multiple myeloma cell lines against the NCATS MIPE library collection: KMS12BM_JCRB cell viability assay (AID 1918971). Note: nearly all actives have a fitted effect of over 35% in size. The method, boiled down:
(§1)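 Luminescent ATP measurement with CellTiter-Glo gives viability, scaled between DMSO-only wells (100%) and media-only wells (0%). Cells, 500 per well, faced library compounds for 48 hours at 37C.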

Assay [2] in a line: Quantitative High-Throughput drug screen in 47 multiple myeloma cell lines against the NCATS MIPE library collection: KMS12PE_JCRB cell viability assay (AID 1918972). Note: nearly all actives have a fitted effect of over 30% in size. The method in brief: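 qHTS of the MIPE 4.0 collection: 500 myeloma cells/well, 48 h drug exposure at 37C in 5% CO2, then CellTiter-Glo for 5 min at room temperature before luminescence reading.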
Assay [3] in a line: Quantitative High-Throughput drug screen in 47 multiple myeloma cell lines against the NCATS MIPE library collection: KMS20_JCRB cell viability assay (AID 1918973). Note: nearly all actives have a fitted effect of over 45% in size. The method in brief: (§2)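 Viability readout: CellTiter-Glo luminescence following 5 min room-temperature incubation with reagent. Prior exposure: 48 h, 37C, humidified 5% CO2, 500 cells per well.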
A short description of assay [4]: Quantitative High-Throughput drug screen in 47 multiple myeloma cell lines against the NCATS MIPE library collection: KMS21BM_JCRB cell viability assay (AID 1918974). The settings on record: ATP luminescence, 48 h; viability: at 45.8 µM (top of the series) unless noted. The method in brief: as §2
Assay [5] is described as follows: Quantitative High-Throughput drug screen in 47 multiple myeloma cell lines against the NCATS MIPE library collection: KMS26_JCRB cell viability assay (AID 1918975). Note: nearly all actives have a fitted effect of over 45% in size. The method, boiled down:
as §1

A short description of assay [6]: Quantitative High-Throughput drug screen in 47 multiple myeloma cell lines against the NCATS MIPE library collection: MMM1_PLB cell viability assay (AID 1918976). Note: nearly all actives have a fitted effect of over 35% in size. The method in brief:
(§3)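 Viability after 48 h drug exposure was measured as ATP-dependent luminescence. Cells, 500 per well, sat at 37 °C under 5% CO2; DMSO wells set 100%, media-only wells 0%.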

Assay [7] in a line: Quantitative High-Throughput drug screen in 47 multiple myeloma cell lines against the NCATS MIPE library collection: MOLP8_DSMZ cell viability assay (AID 1918977). Note: nearly all actives have a fitted effect of over 45% in size. The method in brief: as §3
The nature of assay [8]: Quantitative High-Throughput drug screen in 47 multiple myeloma cell lines against the NCATS MIPE library collection: NCIH929_DSMZ cell viability assay (AID 1918978). Note: nearly all actives have a fitted effect of over 35% in size. The method, boiled down: as §3
Assay [9] is described as follows: Quantitative High-Throughput drug screen in 47 multiple myeloma cell lines against the NCATS MIPE library collection: OCIMY1_PLB cell viability assay (AID 1918979). Note: nearly all actives have a fitted effect of over 35% in size. The method, boiled down: as §3
A short description of assay [10]: Quantitative High-Throughput drug screen in 47 multiple myeloma cell lines against the NCATS MIPE library collection: MM1S_ATCC cell viability assay (AID 1918980). Note: nearly all actives have a fitted effect of over 45% in size. The method in brief: as §3
Assay [11] can be described thus: Quantitative High-Throughput drug screen in 47 multiple myeloma cell lines against the NCATS MIPE library collection: MM1R_ATCC cell viability assay (AID 1918981). Note: nearly all actives have a fitted effect of over 35% in size. The method in brief: as §3
The nature of assay [12]: Quantitative High-Throughput drug screen in 47 multiple myeloma cell lines against the NCATS MIPE library collection: LP1_DSMZ cell viability assay (AID 1918982). Note: nearly all actives have a fitted effect of over 35% in size. The method in brief: as §3
A short description of assay [13]: Quantitative High-Throughput drug screen in 47 multiple myeloma cell lines against the NCATS MIPE library collection: KMS28PE_JCRB cell viability assay (AID 1918983). Note: nearly all actives have a fitted effect of over 35% in size. The method in brief: as §3
A short description of assay [14]: Quantitative High-Throughput drug screen in 47 multiple myeloma cell lines against the NCATS MIPE library collection: L363_DSMZ cell viability assay (AID 1918984). Note: nearly all actives have a fitted effect of over 40% in size. The method in brief:
as §3

Assay [15] in a line: Quantitative High-Throughput drug screen in 47 multiple myeloma cell lines against the NCATS MIPE library collection: KMS34_JCRB cell viability assay (AID 1918985). Note: nearly all actives have a fitted effect of over 40% in size. The method, boiled down:
as §3

Assay [16] is described as follows: Quantitative High-Throughput drug screen in 47 multiple myeloma cell lines against the NCATS MIPE library collection: OCIMY7_PLB cell viability assay (AID 1918987). Note: nearly all actives have a fitted effect of over 65% in size. To be noted: OCI-MY7 myeloma viability, CellTiter-Glo ATP, 48 h; viability (% of DMSO): at 45.8 µM (top of the series). The method in brief:
as §3

The nature of assay [17]: Quantitative High-Throughput drug screen in 47 multiple myeloma cell lines against the NCATS MIPE library collection: OCIMY5_PLB cell viability assay (AID 1918988). Note: nearly all actives have a fitted effect of over 65% in size. The method in brief:
as §3

A short description of assay [18]: Quantitative High-Throughput drug screen in 47 multiple myeloma cell lines against the NCATS MIPE library collection: OPM1_PLB cell viability assay (AID 1918989). Note: nearly all actives have a fitted effect of over 40% in size. The method in brief: as §3
The nature of assay [19]: Quantitative High-Throughput drug screen in 47 multiple myeloma cell lines against the NCATS MIPE library collection: SKMM1_PLB cell viability assay (AID 1919863). Note: nearly all actives have a fitted effect of over 35% in size. The settings on record: SKMM1 myeloma viability, CellTiter-Glo ATP, 48 h; viability: active compounds read low. The method, boiled down:
as §3

Assay [20] in a line: Quantitative High-Throughput drug screen in 47 multiple myeloma cell lines against the NCATS MIPE library collection: U266_ATCC cell viability assay (AID 1919864). Note: nearly all actives have a fitted effect of over 35% in size. The method, boiled down:
as §3
Potency is the fitted concentration of half-maximal effect.

For `NS(=O)(=O)c1cccc2c1C(=O)c1cccc(O)c1C2=O`, the Potency in [1] is 1.05 µM (active); in assay [2] it was 0.264 µM (active); in [3], 0.132 µM (active); in assay [4], 0.148 µM (active); in [5], 0.662 µM (active); in [6] it was 0.264 µM (active). The Potency in assay [7] is 0.296 µM (active); in assay [8], 0.264 µM (active); in [9], 1.18 µM (active); in [10], 10.5 µM (active); in assay [11], 0.526 µM (active); in [12], 0.743 µM (active). Moreover, the Potency in assay [13] is 1.18 µM (active); in [14] it was 0.166 µM (active); in [15], 0.418 µM (active); in assay [16] it was 0.118 µM (active); in assay [17], 0.526 µM (active); in [18], 0.235 µM (active). Further, the Potency in assay [19] was 0.372 µM (active).

As for `CN(C[C@@H]1COCCO1)S(=O)(=O)Nc1ccc2ccc3ncc(-c4cnn(C)c4)cc3c(=O)c2c1`, the Potency in [1] was 16.6 µM (active); in assay [2], 0.743 µM (active); in assay [3], 1.18 µM (active); in [4], 5.26 µM (active); in assay [8], 7.43 µM (active); in assay [10], 16.6 µM (active). For the same molecule, the Potency in assay [11] is 18.7 µM (active); in assay [16], 0.469 µM (active); in assay [17], 3.72 µM (active); in assay [18], 2.35 µM (active); in [20] it was 3.32 µM (active).

Consider `COc1cc2ncnc(-n3nc(-c4ccccn4)nc3N)c2cc1OC`, for which the Potency was 7.43 µM (active) in [1]; 1.32 µM (active) in [2]; 6.62 µM (active) in assay [3]; 14.8 µM (active) in [5]; 4.18 µM (active) in assay [6]; 4.18 µM (active) in assay [8]. Moreover, the Potency is 20.9 µM (active) in assay [10]; 18.7 µM (active) in assay [11]; 11.8 µM (active) in [13]; 0.662 µM (active) in assay [14]; 1.66 µM (active) in [16]; 5.26 µM (active) in [17]. Also, the Potency in [18] is 11.8 µM (active); in assay [19], 0.662 µM (active). Also, the Potency entry in assay [9] and in [12] was “inactive” in each case.

In the case of `O=C(CCc1ccc(O)cc1)c1c(O)cc(O)cc1O[C@@H]1O[C@H](CO)[C@H](O)[C@H](O)[C@H]1O`, the Potency entry in assay [1], in [2], in [3], in [5], in assay [8] and in assay [9] was “inactive” each time. Besides, the Potency entry in assay [11], in assay [12], in assay [14] and in assay [17] was “inactive” each time. Further, the viability in assay [19] is 101%.

With `O=C1C(Cl)=C(NCCN2CCOCC2)C(=O)c2ncccc21`, the Potency is 2.96 µM (active) in assay [1]; 3.32 µM (active) in [2]; 4.69 µM (active) in assay [3]; 6.62 µM (active) in assay [5]; 2.96 µM (active) in assay [6]; 7.43 µM (active) in assay [8]. Moreover, the Potency was 6.62 µM (active) in [9]; 3.32 µM (active) in assay [10]; 3.32 µM (active) in [11]; 4.18 µM (active) in assay [13]; 3.72 µM (active) in assay [14]; 4.18 µM (active) in [15]. For the same molecule, the Potency in assay [16] is 3.32 µM (active); in assay [17], 2.35 µM (active); in assay [18], 7.43 µM (active); in assay [19], 4.18 µM (active); in assay [20], 5.9 µM (active).

As to `Nc1ncnc2c1nc(Cl)n2[C@@H]1O[C@H](CO)[C@@H](O)[C@@H]1O`, the Potency in assay [1] is 23.5 µM (active); in assay [2], 14.8 µM (active); in [3] it was 4.69 µM (active); in assay [5], 20.9 µM (active); in [6], 18.7 µM (active); in [10], 4.18 µM (active). For the same molecule, the Potency in [11] is 0.935 µM (active); in assay [12], 20.9 µM (active); in assay [13], 18.7 µM (active); in assay [14] it was 20.9 µM (active); in assay [15], 11.8 µM (active); in assay [16] it was 10.5 µM (active). For the same molecule, the Potency in assay [17] was 0.418 µM (active); in assay [19], 14.8 µM (active).

Consider `Cc1ccc(C(=O)Nc2cccc(C(F)(F)F)c2)cc1Nc1nc(-c2cccnc2)nc2c1cnn2C`, for which the Potency in [1] was 13.2 µM (active); in [3] it was 8.33 µM (active); in assay [5], 13.2 µM (active); in [6], 16.6 µM (active); in assay [8], 14.8 µM (active); in [9], 16.6 µM (active). In addition, the Potency in assay [10] is 18.7 µM (active); in assay [11], 18.7 µM (active); in assay [12], 16.6 µM (active); in [13] it was 26.4 µM (active); in [15], 16.6 µM (active); in assay [17], 10.5 µM (active). Moreover, the Potency in [18] was 8.33 µM (active); in assay [19], 14.8 µM (active); in assay [20] it was 8.33 µM (active). Besides, the Potency entry in assay [2] and in [4] was “inactive” throughout.

Take `CNC(=O)c1ccc2cc(C3(O)CCn4cncc43)ccc2c1` (stereo not given): the Potency result in [1], in [2], in [3], in [5], in assay [8] and in assay [9] was “inactive” in each case. For the same molecule, the Potency entry in assay [11], in [12], in assay [13] and in assay [18] was “inactive” throughout.

In the case of `CC1(C)CCC2=C(O1)c1ccccc1C(=O)C2=O`, the Potency is 20.9 µM (active) in [1]; 5.9 µM (active) in [2]; 18.7 µM (active) in assay [3]; 18.7 µM (active) in [5]; 2.64 µM (active) in assay [6]; 20.9 µM (active) in assay [7]. Further, the Potency in assay [10] was 26.4 µM (active); in [11] it was 23.5 µM (active); in assay [12] it was 20.9 µM (active); in assay [15] it was 13.2 µM (active); in assay [16] it was 3.32 µM (active); in assay [17], 18.7 µM (active). Also, the Potency in [18] and in [19] was 20.9 µM (active) throughout.

On to `O=C(Nc1c(Cl)cncc1Cl)c1ccc(OC(F)F)c(OCC2CC2)c1`, for which the Potency result in assay [1], in assay [2], in [4], in assay [5], in assay [11] and in assay [12] was “inactive” in each case. Moreover, the Potency result in assay [13], in assay [14], in [18] and in assay [20] was “inactive” each time. For the same molecule, the Potency in [8] was 23.5 µM (active); in [9], 0.0012 µM (active); in assay [10] it was 23.5 µM (active). In assay [19], the viability is 111%.

With `CN(C)C1CCN(C(=O)c2ccc(NC(=O)Nc3nc(N4CCOCC4)nc(N4CCOCC4)n3)cc2)CC1`, the Potency in [1] is 0.0083 µM (active); in assay [2], 0.105 µM (active); in assay [3], 0.105 µM (active); in assay [5] it was 0.0209 µM (active); in [6], 0.0235 µM (active); in assay [9] it was 5.9 µM (active). In addition, the Potency in assay [10] was 0.0332 µM (active); in assay [11], 0.0418 µM (active); in [13] it was 0.0132 µM (active); in assay [15], 0.132 µM (active); in [16], 5.26 µM (active); in assay [17], 0.0418 µM (active).

Usually viability stands for a read-out of living cells in per cent, often relative to untreated cells.
